{"source": "PubChem BioAssay AID651704", "about": "(Broad Institute, 2012)", "note": "Values joined by “and” are separate entries in the source; they are usually repeats but may differ in a detail not shown here. Equal entries are not always repeated. About 1,600 (0.46%) of roughly 350,000 compounds were called active. Shown is part of a subset that was picked to be rich in actives. Unmarked numbers belong to inactive results.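 How the source made its calls: active means every replicate reaching a set inhibition limit, whatever the replicate mean (cut at about 25% in these data); inconclusive means mean inhibition reaches that limit but some replicates miss it; inactive means the rest.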", "data": [{"biological_target": "Protein AF-9 (Homo sapiens) (UniProt P42568)", "sequence (P42568 whole entry, looked up)": "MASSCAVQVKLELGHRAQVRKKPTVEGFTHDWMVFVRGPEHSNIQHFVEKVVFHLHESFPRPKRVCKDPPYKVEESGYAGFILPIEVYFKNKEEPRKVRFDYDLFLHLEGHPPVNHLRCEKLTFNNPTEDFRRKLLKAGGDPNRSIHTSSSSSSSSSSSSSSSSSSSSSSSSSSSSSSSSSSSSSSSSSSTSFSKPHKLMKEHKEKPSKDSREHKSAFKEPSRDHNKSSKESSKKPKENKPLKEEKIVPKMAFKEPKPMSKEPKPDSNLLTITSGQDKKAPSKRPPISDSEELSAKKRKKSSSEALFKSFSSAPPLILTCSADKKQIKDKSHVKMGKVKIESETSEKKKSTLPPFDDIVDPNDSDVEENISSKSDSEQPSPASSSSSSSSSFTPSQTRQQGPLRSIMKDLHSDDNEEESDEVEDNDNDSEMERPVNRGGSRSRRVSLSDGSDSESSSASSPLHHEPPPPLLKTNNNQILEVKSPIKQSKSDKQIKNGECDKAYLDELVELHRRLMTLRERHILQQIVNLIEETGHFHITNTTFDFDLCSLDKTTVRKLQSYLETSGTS", "test": "inhibitors of AF4 peptide binding to AF9, primary screen, biochemical, AlphaScreen, biotin-AF4 peptide, FLAG-AF9, single point (AID 651704);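 further: 0% = plate neutral control median and 100% = total signal loss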", "conditions": "at 10 µM, active compounds read high", "values": [{"compound": "COc1ccc(N2CCN(S(=O)(=O)c3ccc4c(c3)N(C(C)=O)CCO4)CC2)cc1", "inhibition": "1.85%"}, {"compound": "CC(C)CC(CO)N1CCN(C(=O)c2ccc(Cl)cc2Cl)CCC1=O", "note": "(configuration not stated)", "inhibition": "38.9% (active)"}, {"compound": "COc1ccc(-n2nnnc2SCC(=O)c2ccc(OC)c(OC)c2)cc1", "inhibition": "-42.4%"}, {"compound": "Cc1noc(C)c1S(=O)(=O)N(C)C[C@@H]1OCCCC[C@H](C)Oc2ccc(NC(=O)NC(C)C)cc2C(=O)N([C@H](C)CO)C[C@@H]1C", "inhibition": "1.67%"}, {"compound": "O=C(NCCCN1CCN(c2ccc(F)cc2)CC1)Nc1ccc([N+](=O)[O-])cc1", "inhibition": "25.7% (active)"}, {"compound": "Nc1ccc(C(=O)Nc2ccccc2N)cc1", "inhibition": "-0.363%"}, {"compound": "Cc1cc(=O)n2nc(N3CCCC(C(=O)NCc4cccc(Cl)c4)C3)sc2n1", "note": "(configuration not stated)", "inhibition": "2.52%"}, {"compound": "CC(C)CC#Cc1cnc2c(c1)C(=O)N([C@@H](C)CO)C[C@@H](C)[C@@H](CN(C)C(=O)c1cccnc1)O2", "inhibition": "-2.62%"}, {"compound": "CN(C)C(CNC(=O)c1ccc(OCc2cn3ccccc3n2)cc1)c1ccco1", "note": "(configuration not stated)", "inhibition": "0.31%"}, {"compound": "N#Cc1ccc(-c2ccc(C3[C@@H]4CN(S(=O)(=O)c5ccccc5F)C[C@H]3N4)cc2)cc1", "note": "(some centres not stated)", "inhibition": "-2.55% and -2.34%"}, {"compound": "O=C(c1ccc(F)cc1)N1CCC(n2nnc3ccccc32)CC1", "inhibition": "-0.54%"}, {"compound": "C=CCOC(=O)[C@H]1[C@@H]2C(=O)O[C@@H](c3ccccc3)[C@@H](c3ccccc3)N2[C@@H](c2ccc(OCCOC(=O)[C@H]3C[C@H]4C(=O)NCC(=O)N4[C@H]3c3ccc(O)cc3)cc2)[C@]12C(=O)Nc1ccccc12", "inhibition": "0.736%"}, {"compound": "O=C(NC1CCCCC1)N1CC2(C1)[C@@H](c1ccccc1)[C@@H](CO)N2CC1CCOCC1", "inhibition": "-1.54%"}, {"compound": "Cc1c(C)n(Cc2ccc(Cl)cc2)c2ccc(C(=O)NCCCN3CCOCC3)cc12", "inhibition": "26.6% (active)"}, {"compound": "CN(C)C(=O)c1ccc(-c2ccccc2[C@@H]2[C@@H](C#N)N(C(=O)C3CCCC3)[C@H]2CO)cc1", "inhibition": "-1.75%"}, {"compound": "COC(=O)c1cc(S(=O)(=O)NCC2CCN(Cc3ccc(Cl)cc3)CC2)cn1C", "inhibition": "5.58%"}, {"compound": "Cc1ccc(S(=O)(=O)N2C[C@@H](O)COC[C@@H]3O[C@H](CC(=O)NCc4ccc(Cl)c(Cl)c4)CC[C@H]32)cc1", "inhibition": "0.126%"}, {"compound": "C[C@@H]1CCCCO[C@H](CN(C)C(=O)Nc2ccc3c(c2)OCO3)[C@@H](C)CN([C@@H](C)CO)C(=O)c2cc(NC(=O)CCC(F)(F)F)ccc2O1", "inhibition": "7.93%"}, {"compound": "COc1ccc2c3c(n(C)c2c1)[C@@H](CO)N(Cc1ccncc1)CC31CN(C(=O)C2CCCCC2)C1", "inhibition": "-2.52%"}, {"compound": "C=Cn1cc[n+](CC(=O)c2ccc(OC)c(OC)c2)c1", "inhibition": "28.8% (active)"}, {"compound": "O=C(N/N=C/c1sc(N2CCCCC2)nc1-c1cccs1)c1cccnc1", "inhibition": "26.1% (active)"}, {"compound": "Cc1ccccc1C(=O)N1CCN(c2ccc(NC(=O)c3cccs3)cc2)CC1", "inhibition": "0.817%"}, {"compound": "CCCN1[C@@H]2c3ccc(-c4ccccc4)c(=O)n3C[C@@H]2[C@@H](CO)[C@@H]1C(=O)N(C)C", "inhibition": "-2.05%"}, {"compound": "COc1ccc2c3c(n(C)c2c1)[C@H](CO)N(C(=O)Nc1cccc(F)c1)CC31CN(Cc2nccs2)C1", "inhibition": "7.77%"}, {"compound": "COc1ccccc1-c1ccc([C@H]2[C@@H](CO)N(CC3CC3)C23CN(S(C)(=O)=O)C3)cc1", "inhibition": "0.485%"}, {"compound": "CO[C@@H]1CN(C)C(=O)c2cc(NS(=O)(=O)c3ccccc3C)ccc2OC[C@@H](C)N(S(C)(=O)=O)C[C@@H]1C", "inhibition": "-4%"}, {"compound": "Cc1cc2oc3ccc(NCCC4CCCN4C)cc3c(=O)c2cc1C", "note": "(configuration not stated)", "inhibition": "27.8% (active)"}, {"compound": "CC(C)C[C@@H](COCc1ccc(Cl)cc1)N1CCN(C(=O)c2ccc(Cl)cc2Cl)CCC1=O", "inhibition": "1.49%"}, {"compound": "Cc1cccc(OCC(O)CN2CCN(S(=O)(=O)c3ccc(C)cc3C)CC2)c1", "note": "(configuration not stated)", "inhibition": "35.7% (active)"}, {"compound": "C#CCOCCOCCOCCNc1nc(N2CCN(C(=O)[C@H](CCCN=C(N)N)n3cc(C(N)[C@@H](C)CC)nn3)CC2)nc(N2CCN(C(=O)[C@H](CO)n3cc([C@@H](N)C(C)C)nn3)CC2)n1", "note": "(some centres not stated)", "inhibition": "29.3% (active)"}, {"compound": "COc1ccc2c3c(n(C)c2c1)[C@@H](CO)N(C(=O)CN1CCOCC1)CC31CN(C(=O)CC2CC2)C1", "inhibition": "0.071%"}, {"compound": "CC(C)NC(=O)Nc1ccc2c(c1)C(=O)N([C@@H](C)CO)C[C@H](C)[C@H](CN(C)C(=O)NC1CCCCC1)OCCCC[C@@H](C)O2", "inhibition": "-3.2%"}, {"compound": "COc1ccc2c3c([nH]c2c1)[C@H](CO)N(C(=O)Nc1ccc(F)cc1)CC31CCN(CC2CCOCC2)CC1", "inhibition": "11%"}, {"compound": "C[C@H](CO)N1C[C@H](C)[C@H](CN(C)Cc2ccccc2)OCCCC[C@H](C)Oc2ccc(NC(=O)Cc3ccccc3)cc2C1=O", "inhibition": "3.76%"}, {"compound": "O=S(=O)(c1ccccc1)N1[C@H](CO)[C@@H]2c3ccccc3NC[C@@H]21", "inhibition": "-1.25%"}, {"compound": "O=C(C1CCCCC1)N1CC(=O)N2[C@H](CO)[C@@H](c3ccc(C#Cc4cccc(F)c4)cc3)[C@@H]2C1", "inhibition": "-3.43%"}, {"compound": "Cc1ccc(NC(=O)c2ccco2)cc1", "inhibition": "2.52%"}, {"compound": "O=C(Nc1nnc(SCc2c(Cl)cccc2Cl)s1)c1cccc([N+](=O)[O-])c1", "inhibition": "1.85%"}, {"compound": "C[C@@H]1CN([C@@H](C)CO)C(=O)CCCn2cc(nn2)CO[C@H]1CN(C)Cc1ccc(C(=O)O)cc1", "inhibition": "-0.624%"}, {"compound": "CCCC#Cc1ccc([C@H]2[C@H]3CN(C(=O)Nc4ccc(F)cc4)CC(=O)N3[C@H]2CO)cc1", "inhibition": "0.647%"}, {"compound": "CN(C)c1ccc(C2N(C)C(=O)c3ccccc3N2C)cc1", "note": "(configuration not stated)", "inhibition": "2.23%"}, {"compound": "Oc1c(CN2CCN(c3ccc(F)cc3)CC2)cc(Cl)c2cccnc12", "inhibition": "41.3% (active)"}, {"compound": "COc1cccc(C#Cc2ccc([C@@H]3[C@H](C#N)N[C@H]3CO)cc2)c1", "inhibition": "-2.01%"}, {"compound": "COc1cccc(NC(=O)N[C@@H]2CC[C@H](CC(=O)NCc3ccccn3)O[C@H]2CO)c1", "inhibition": "-1.32%"}, {"compound": "COc1ccccc1NC(=O)N(C)C[C@@H]1Oc2ncc(C#CCC(C)C)cc2C(=O)N([C@@H](C)CO)C[C@@H]1C", "inhibition": "-1.7%"}, {"compound": "COc1cc(CN2CC3(CN(S(=O)(=O)c4cn(C)cn4)C3)c3c(n(C)c4cc(OC)ccc34)[C@H]2CO)cc(OC)c1", "inhibition": "12.6%"}, {"compound": "CCC(=O)N1CC2(C1)CN(Cc1cc(F)ccc1F)[C@@H](CO)c1[nH]c3cc(OC)ccc3c12", "inhibition": "-4.95%"}, {"compound": "Cc1ccc(S(=O)(=O)N2C[C@@H](O)COC[C@@H]3O[C@H](CC(=O)NCCCN(C)C)CC[C@H]32)cc1", "inhibition": "-2.12%"}, {"compound": "C[C@H]1CN([C@@H](C)CO)C(=O)c2cc(-c3ccc(C#N)cc3)cnc2O[C@@H]1CN(C)Cc1ccncc1", "inhibition": "-0.44%"}, {"compound": "CCOc1cc(N2CCOCC2)c(OCC)cc1NC(=O)C1=NN(c2cccc(C)c2)C(=O)CC1", "inhibition": "31.5% (active)"}, {"compound": "COc1ccc2c3c(n(C)c2c1)[C@H](CO)N(C(=O)Nc1c(C)noc1C)CC31CN(CC2CC2)C1", "inhibition": "1.61%"}, {"compound": "C[n+]1ccc(/C=C/c2c[nH]c3ccccc23)cc1", "inhibition": "11.9%"}, {"compound": "CN(C)C(=O)c1cccc(-c2ccc([C@H]3[C@H](CO)N4C(=O)CN(C(=O)C5CCCCC5)C[C@@H]34)cc2)c1", "inhibition": "-3%"}, {"compound": "O=C(Nc1nnc(COc2ccccc2)s1)Nc1ccccc1F", "inhibition": "36% (active)"}, {"compound": "CN(C)CC(=O)N1[C@H](C#N)[C@H](c2ccccc2-c2cccc(C(=O)N(C)C)c2)[C@@H]1CO", "inhibition": "-2.16%"}, {"compound": "CO[C@H]1CN(C)C(=O)c2cc(NS(=O)(=O)CC(F)(F)F)ccc2OC[C@H](C)N(C(=O)c2ccc3c(c2)OCO3)C[C@H]1C", "inhibition": "-1.49%"}, {"compound": "COc1ccc2c3c([nH]c2c1)[C@H](CO)N(C(=O)c1ccncc1)CC31CCN(C(=O)c2ccncc2)CC1", "inhibition": "3.61%"}, {"compound": "C[C@@H]1CCCCO[C@H](CN(C)C(=O)Nc2ccc(C(F)(F)F)cc2)[C@@H](C)CN([C@@H](C)CO)C(=O)c2cc(NS(=O)(=O)c3cccs3)ccc2O1", "inhibition": "2.48%"}, {"compound": "CCN(CC)c1ccc(/C=N/Nc2nc(C)cc(C)n2)c(O)c1", "inhibition": "79.7% (active)"}, {"compound": "CC(=O)Nc1cc(-c2ccc(N3CCN(C)CC3)cc2)cn2c(-c3ccc(F)cc3)cnc12", "inhibition": "26.2% (active)"}, {"compound": "CN(C)C(=O)C[C@H]1C=C[C@@H](NC(=O)c2ccc(F)cc2)[C@@H](CO)O1", "inhibition": "-2.41%"}, {"compound": "CC(=O)c1ccc(OCC(O)CN2CCN(S(=O)(=O)c3cccc(Br)c3)CC2)cc1", "note": "(configuration not stated)", "inhibition": "0.541%"}, {"compound": "CCCNC(=O)N1C[C@H](C)[C@@H](OC)CN(C)C(=O)c2ccc(NC(=O)CC)cc2OC[C@@H]1C", "inhibition": "-2.2%"}, {"compound": "O=C(NCCNc1ccccc1[N+](=O)[O-])c1ccccc1F", "inhibition": "0.524%"}, {"compound": "C[C@@H]1CCCCO[C@@H](CN(C)Cc2ccncc2)[C@H](C)CN([C@H](C)CO)C(=O)c2cc(N(C)C)ccc2O1", "inhibition": "1.48%"}, {"compound": "CN1CCC(CN)(N2CCN(c3ccccc3)CC2)CC1", "inhibition": "33.8% (active)"}, {"compound": "C[C@@H]1CCCCO[C@H](CN(C)C(=O)C2CCCCC2)[C@@H](C)CN([C@@H](C)CO)C(=O)c2cc(NC(=O)Nc3ccccc3)ccc2O1", "inhibition": "5.54%"}, {"compound": "Cc1noc(C)c1NC(=O)N(C)C[C@@H]1OCCCC[C@H](C)Oc2ccc(NC(=O)NC3CCCCC3)cc2C(=O)N([C@H](C)CO)C[C@H]1C", "inhibition": "-0.856%"}, {"compound": "COc1ccc(S(=O)(=O)NC[C@@H]2CC[C@@H]3[C@@H](CN3Cc3cc(F)ccc3F)O2)cc1", "inhibition": "17.9%"}, {"compound": "O=C(NCCCN1CCOCC1)c1cc(-c2ccc(Cl)cc2)on1", "inhibition": "-5.39%"}, {"compound": "Cc1ccc(CN2CCN(c3ncccn3)CC2)c(C)c1", "inhibition": "-1.37%"}, {"compound": "Cc1ccc(S(=O)(=O)NCC[C@H]2CC[C@H](NC(=O)c3ccccn3)[C@H](CO)O2)cc1", "inhibition": "1.07%"}]}]}
